HTT promoter inh – inhibits huntingtin promoter activity; 0.93% of 48,000 active; AID 1508623; Potency, µM (top dose mostly 57.5 µM), inactives show at the highest dose activity change, negative = inhibition, most hits filed as inhibitors; HEK293 HTT promoter firefly luciferase reporter, 24 h; also: potency is read from the fitted curve at half-maximal effect; nearly all actives have a fitted effect of over 50% in size
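HEK293 Fluc reporter, 2,500 cells/well, 24 h pre-culture; cpds up to 57.5 uM final, 24 h 37 degrees C; Dual-Glo, 10 min RT; normalized vehicle = 0%, zero RLU = -100%.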
HTT-AS act – activates huntingtin-antisense promoter activity; HEK293 HTT-AS promoter firefly luciferase reporter, 24 h; response scale: percent change from vehicle, -100% = no light; Potency, µM (titrated, usually from 57.5 µM), without a hit: top-dose activity change, positive = activation, most hits filed as activators; 0.24% of 48,000 active; also: potency is read from the fitted curve at half-maximal effect; nearly all actives have a fitted effect of over 55% in size
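HEK293 luciferase promoter-reporter cells (2,500/well) plated 24 h, then compounds added at up to 57.5 uM final for 24 h at 37 °C. Firefly luminescence by Dual-Glo, normalized to vehicle (0%) and zero RLU (-100%).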
DRV1 agonist – activates human resolvin D1 receptor GPR32; 2.5% of 48,000 active; CHO-K1 GPR32 beta-arrestin PathHunter luminescence, 90 min; zero percent set by DMSO-only wells; O75388; activation, % at 76.9 µM;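 active = activation of at least 60% and not above a set upper limit, about 1 call in 100 departs from these limits; inconclusive = activation of 40% to 60%, or above that upper limit; inactive = activation under 40%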; also: 0% is about no effect
Target sequence (O75388 whole entry, looked up): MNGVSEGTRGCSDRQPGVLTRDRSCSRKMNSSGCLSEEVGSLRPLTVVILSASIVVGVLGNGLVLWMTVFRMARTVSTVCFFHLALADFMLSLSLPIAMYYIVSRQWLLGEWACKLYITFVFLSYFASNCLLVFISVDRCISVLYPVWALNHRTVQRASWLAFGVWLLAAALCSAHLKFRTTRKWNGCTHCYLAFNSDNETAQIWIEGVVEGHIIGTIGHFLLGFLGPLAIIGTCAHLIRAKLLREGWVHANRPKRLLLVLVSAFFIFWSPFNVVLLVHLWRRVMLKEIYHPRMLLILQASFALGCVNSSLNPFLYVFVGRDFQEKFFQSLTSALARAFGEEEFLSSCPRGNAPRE
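Cells are plated overnight, treated with compounds in DMSO for 90 minutes at 37 °C, and developed with PathHunter detection reagent for 1 hour before luminescence is read; signal reflects beta-arrestin binding to GPR32 in engineered CHO-K1 cells.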
Numbers without * were called inactive; ? = inconclusive; · = not tested or not shown; ! = not active in a repeat; [ ] = another dose, or the depositor's remark. Shown are actives, neighbours in structure and some others; about 3.7% of the full set was active somewhere. Unless noted, calls follow the shape of the dose curve; as a rule, active = well fitted curve in the direction sought with a large enough effect; inconclusive = small, poorly fitted or top-dose-only effect, or another doubt; inactive = no such curve, though single readings can be large; an effect the other way counts as inactive or inconclusive.

SMILES	HTT promoter inh	HTT-AS act	DRV1 agonist
CCOc1ccc(NCc2cccn2-c2nnc(N3CCC(C(=O)NCc4ccccc4Cl)CC3)s2)cc1	22µM*	-57%	-24
Cc1ccc(S(=O)(=O)Nc2nc3ccccc3nc2Nc2ccc3nsnc3c2)cc1	-22%[25.2 µM]	-27%[25.1 µM]	·
COc1ccc(CNC(=O)CCc2nc3cccnc3n2Cc2ccccc2)cc1	-25%	-3%	-9
CCOC(=O)c1ccc(-n2c(-c3ccc(C)cc3)c(C)n3c4c(=O)n(C)c(=O)n(C)c4nc23)cc1	1%	0%	5
Cc1ccc(-n2ncc3c(NCCc4ccccc4)ncnc32)cc1Cl	18%	4%	117*
CC(=O)Nc1ccc(NC(=O)CN(C)S(=O)(=O)c2ccc3c(c2)CCCC(=O)N3)cc1	-8%	-6%	19
CN1C(=O)c2ccccc2Sc2ccc(NC(=O)N3CCN(c4ccc(F)cc4)CC3)cc21	28µM*	-77%	-4
CC(C)CC(=O)Nc1ccc(Cl)c(-c2nc3ccccc3[nH]2)c1	-2%	-18%	32
CCC[C@@H](NC(=O)[C@@H]1[C@H]2CCC[C@@H]2CN1C(=O)[C@@H](NC(=O)[C@@H](NC(=O)c1cnccn1)C1CCCCC1)C(C)(C)C)C(=O)C(=O)NC1CC1	?	-21%	·
c1cnc2c(c1)ccc1cccnc12	·	·	-2
Cc1cccc(NC(=O)C2(C)Cc3ccccc3C(=O)O2)c1 (configuration not stated)	5%	-5%	-5
O=c1cc(-c2ccc(O)c(O)c2)oc2cc(O)cc(O)c12	48%	?	·
O=C(Cn1c(=O)nc(-c2ccccc2)c2cc(Cl)ccc21)NCCc1ccccc1	-3%	2%	-10
Cc1ccccc1C(=O)OCc1cc(=O)n2c(C)csc2n1	15%	?	75*
Cc1ccccc1OCc1cc(=O)n2c(-c3ccccc3)csc2n1	7%	-3%	32
COc1ccc(CNC(=O)c2cnn(-c3ccccc3)c2-n2cccc2)cc1OC	·	·	17
CC(C)c1cnn2c(NCc3ccccc3)cc(N[C@@H](CO)[C@H](O)CO)nc12	?	-39%	·
O=C(NNc1ncnc2c1cnn2-c1ccccc1)c1ccccc1	4%	14%	-24
COc1ccccc1NC(=O)CSc1nc(-c2ccccc2F)nc2cc(=O)[nH]n12	-6%	-17%	1
COc1ccc(-c2nc3ccccc3s2)cc1NC(=O)c1cccc([N+](=O)[O-])c1C	71%	2µM*	-13
Cc1cccc(NC(=O)c2c(Br)sc3c2CCCC3)c1	-28%	-24%	-9
Cc1c(C(=O)Nc2ccc(C(=O)O)cc2)nnn1-c1ccccc1	2.5µM*	-91%	-12
CC(CC(C#N)(c1ccccc1)C(C)C)N(C)C (configuration not stated)	-3%	-2%	-34
Cc1ccc(C(=O)Nc2ccc(-c3cn4cccnc4n3)cc2)cc1C	31%	18%	?
CCOC(=O)N1CCC(Nc2ccc(Cl)cc2N)CC1	-17%	-30%	-8
SMILES	HTT promoter inh	HTT-AS act	DRV1 agonist
Cc1ccc(CNC(=O)c2ccc(-c3nc(CS(=O)(=O)c4ccc(C)cc4)c(C)o3)cc2)cc1	-21%	-16%	110*
Cc1cc(C)cc(C(=O)Nc2ccc(-c3cn4cccnc4n3)cc2)c1	-12%	-22%	103*
Cc1ccc(C)c(Nc2nn3c(=O)c4ccc(C(=O)NCc5ccccc5)cc4nc3s2)c1	-19%	-23%	63*
O=C1NC(=O)C(c2cnc3ccccn23)=C1c1cn2c3c(cccc13)CN(C(=O)N1CCOCC1)CC2	?	-19%	·
CCCCCn1c(NCc2ccccc2OC)nc2ccccc21	?	-59%	10
CCCCCCCCCCCCOCCOCCOCCOCCOCCOCCOCCOCCOCCO	-29%	-72%	99*
CSc1ncc(Cl)c(C(=O)N(Cc2ccc(N(C)C)cc2)Cc2ccco2)n1	?	-42%	6
Cc1cc(C)cc(NC(=O)C2CCCN(S(=O)(=O)c3cccc4nsnc34)C2)c1 (configuration not stated)	1%	-10%	-8
COc1ccccc1N1CCN(S(=O)(=O)c2ccc(F)c(C(=O)Nc3ccc(C)c(F)c3)c2)CC1	?	-24%	-6
CCCN1C[C@H](CSC)C[C@@H]2c3cccc4[nH]cc(c34)C[C@H]21	-8%	-14%	79*!
C[C@@]1(C2CCCC2)Cc2cc(OCC(=O)O)c(Cl)c(Cl)c2C1=O	·	·	-17
Oc1cccc(Nc2nc(-c3ccccc3)nc3ccccc23)c1	-18%	-8%	61*
